Measured values: PubChem BioAssay (NCI)
This is part of a sample that, as a whole, favours compounds with a hit. Of some 83,000 tested, about 20% had one in any assay.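 In brief: 96-well plates, 48 h treatment, single concentration, percent growth endpoint.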 Unmarked numbers belong to inactive results. Activity calls are given as the source filed them.

test system: HOP-92 NSCLC; test: NCI-60 one-dose screen, 48 h (100 = growth as untreated, 0 = no growth, -100 = all killed); conditions: 10 µM unless noted
Procedure: Growth inhibition of the HOP-92 human Non-Small Cell Lung tumor cell line is measured as a screen for anti-cancer activity. Cells are grown in 96 well plates and exposed to the test compound for 48 hours. Compounds are tested at a single concentration, which is 10^-5 M for most compounds. The reported endpoint is percent growth (GI% or GIPRCNT), where numbers from 0 - 100% represent growth inhibition, and numbers from -100% - 0 represent cell death. For example, a value of 40 represents 60% growth inhibition. A value of 0 means no net growth occurred over the course of the experiment. A value of -40 indicates 40% of cells at the beginning of the experiment died by the end of the experiment. A value of -100 means all cells are dead at the end of the experiment.
NCI-60 Human Tumor Cell Lines Screen was performed using the standard one-dose NCI protocol, which is described in more detail at https://dtp.cancer.gov/discovery_development/nci-60/default.htm.
Compounds with GIPRCNT values below 10 were considered active. Activity score was based on GIPRCNT using the following formula: […]
Score is 0 for GIPRCNT values of 100 or above, 50 for GIPRCNT values of 0, and 100 for GIPRCNT values of -100.

Compared with `COc1cc(C2CC(c3ccc(Nc4nc(NCCO)nc(Nc5ccc(Cl)cc5)n4)cc3)=Nc3c(N)nc(N)nc3N2)cc(OC)c1OC` (stereo not given), `Nc1nc(N)c2c(n1)NC(c1ccc(Cl)cc1)CC(c1ccc(Nc3nc(NCCO)nc(Nc4ccc(Cl)cc4)n3)cc1)=N2` (stereo not given) is higher in growth: 43.5% for the first, 67.4% for the second.

First: Cc1nc(-c2cc3ccccc3c(N3CCN(C)CC3)n2)cs1
Second: Cn1cc(-c2nn3cc(-c4cccnc4)nc3s2)c2ccccc21
The growth of the first is higher: 61.1% for the first, 26.1% for the second.

First: O=C(NNc1nc2cc(F)c(F)cc2n2cccc12)c1ncccn1
Second: O=C(NNc1nc2cc(F)cc(F)c2n2cccc12)c1ncccn1
The growth of the first is higher: 68.1% for the first, 61.2% for the second.

Compared with `O=S(=O)(Nc1ccc(C2CC2)cc1)c1ccc(-c2cnc(C3CC3)o2)cc1`, `O=S(=O)(Nc1ccc(-c2nc(-c3cccc(O)c3)c(-c3ccnc(Br)c3)[nH]2)cc1)c1ccccc1` is lower in growth: 77.3% for the first, 13.7% for the second.

First: COc1ccc(-c2cc(-c3cccc4ccccc34)n3c(n2)nc2ccccc23)cc1OC
Second: COc1ccc(N2C(=O)c3cc(OC)c(OC)cc3NC2SCc2ccccc2)cc1 (stereo not given)
The growth of the first is lower: 11.5% for the first, 112% for the second.

First: O=C1[C@H]2Cc3c([nH]c4ccccc34)[C@@H](c3c(Cl)cccc3Cl)N2C(=O)CN1C1CCN(Cc2ccccc2)CC1
Second: O=C1[C@@H]2Cc3c([nH]c4ccccc34)[C@H](c3c(Cl)cccc3Cl)N2C(=O)CN1C1CCN(Cc2ccccc2)CC1
The growth of the first is higher: 83.8% for the first, 42.8% for the second.

Going from `CC(C)c1nn(-c2ccccc2)c(N2CCCCC2)c1/C=N/NC(N)=S` to `NC(=S)N/N=C(/C=C/c1cn(-c2ccccc2)nc1-c1ccc(Cl)cc1)c1cc2ccccc2oc1=O`, the growth rises from 64.6% to 70.2%.

First: COc1ccc(Oc2ccc(C3CC(c4cc(OC)c(OC)c(OC)c4)=NN3C(C)=O)cc2)cc1 (stereo not given)
Second: COc1ccc(Cn2cc3c(c2-c2cc(OC)c(OC)c(OC)c2)CCCc2cnoc2-3)cc1N
The growth of the first is lower: 12.2% for the first, 65.3% for the second.

Going from `O=C(Cn1cc(CN2C(=O)c3ccc([N+](=O)[O-])cc3C2=O)nn1)Nc1ccccc1Br` to `COc1ccc(NC(=O)Cn2cc(CN3C(=O)c4ccc([N+](=O)[O-])cc4C3=O)nn2)cc1`, the growth falls from 114% to 85.6%.

First: Cc1ccc(NC(=O)c2ccc(CN3CCN(C)CC3)c(I)c2)cc1Oc1ccc(-c2[nH]nc3ncnc(N)c23)cc1
Second: COc1ccc(S(=O)(=O)NCCCNc2nccc(-n3cnc4ccccc43)n2)cc1
The growth of the first is higher: 83.4% for the first, 75.8% for the second.

Going from `COc1cc2cc(Oc3ccc(NC(=O)Nc4cc(C(F)(F)F)cc(C(F)(F)F)c4)cc3)c(C)nc2cc1OCCN(C)C` to `C=CCn1c(SCC(=O)Nc2cccc(C(=O)/C=C/c3cc(OC)c(OC)c(OC)c3)c2)nc2ccccc2c1=O`, the growth falls from 127% to 48.4%.

First: O=C1/C(=C/c2ccc([N+](=O)[O-])cc2)SC(=Nc2ccccc2)N1Nc1ccccc1
Second: NS(=O)(=O)c1ccc(Nc2nc(N/N=C/c3ccc(F)cc3)nc(Nc3ccccc3)n2)cc1
The growth of the first is higher: 108% for the first, 63.5% for the second.

Going from `C#CCOc1ccc(C(Nc2cc(Cl)ccc2Cl)c2nnnn2C2CCCCC2)cc1` (stereo not given) to `O=C(NNc1nc2cc(F)ccc2n2cncc12)c1cnccn1`, the growth falls from 72.7% to 63.7%.

First: CN1C(=O)N(C)C2Nn3c(s/c(=C\c4ccccn4)c3=O)=NC21 (stereo not given)
Second: C#C[C@]1(O)CC[C@H]2[C@@H]3CC=C4c5sc(-c6ccccn6)nc5CC[C@]4(C)[C@H]3CC[C@@]21C
The growth of the first is lower: 107% for the first, 110% for the second.

Going from `CC1(C)CC[C@]2(C(=O)N3CCCN(CC#N)CC3)CC[C@]3(C)C(=CC[C@@H]4[C@@]5(C)CC[C@H](O)C(C)(C)[C@@H]5CC[C@]43C)[C@H]2C1` to `COC(=O)c1c(C(=O)OC)c2n(CC(=O)Nc3cccc4cccnc34)c3ccccc3n2c1C(=O)c1ccc(C)cc1`, the growth rises from 19.3% to 89.7%.

For `O=C(C[n+]1ccnc2ccccc21)c1ccc(O)c(O)c1`, the growth was 64.8%.

With `Oc1ccc(-c2nnc(SCc3ccc(O)c4ncccc34)n2-c2ccccc2)cc1` the growth was 4.59% (active).
For `C#C[C@]1(O)CC[C@H]2[C@@H]3CC=C4c5sc(Nc6cccc(C)n6)nc5CC[C@]4(C)[C@H]3CC[C@@]21C`, the growth was 1.75% (active).
In the case of `Cc1cn(-c2cc(NC(=O)c3cncc(C#Cc4cnc5ccc(O[C@@H]6CCOC6)nn45)c3)cc(C(F)(F)F)c2)cn1`, the growth is reported as -44.6% (active).
`Oc1ccc(CSc2nnc(-c3ccccc3)n2-c2ccccc2)c2cccnc12` was tested, and the growth was -14.4% (active).
For `CC1=CC(=O)CC(C)(C)[C@@]1(O)/C=C/C(C)=C\C(=O)O`, the growth was -14.6% (active).
In the case of `O=C(Nc1cc(Cl)cc(Cl)c1)Nc1nc2ccc([N+](=O)[O-])cc2s1`, the growth is reported as -6.65% (active).
In the case of `CC[C@@](C)(NC(=O)C(C)(C)NC(=O)[C@@H](NC(=O)[C@@H]1CCCN1C(=O)C(C)(C)NC(=O)[C@H](CC(C)C)NC(=O)CNC(=O)C(C)(C)NC(=O)[C@@H](NC(=O)C(C)(C)NC(=O)[C@H](CCC(N)=O)NC(=O)[C@H](C)NC(=O)C(C)(C)NC(=O)[C@H](C)NC(=O)C(C)(C)NC(=O)[C@H](C)NC(=O)C(C)(C)NC(C)=O)C(C)C)C(C)C)C(=O)N[C@@H](CCC(N)=O)C(=O)N[C@@H](CCC(N)=O)C(=O)N[C@H](CO)CC1CCCCC1`, the growth is reported as -17.2% [5 µM] (active).
In the case of `C#C[C@]1(O)CC[C@H]2[C@@H]3CC=C4c5sc(Nc6ccncc6)nc5CC[C@]4(C)[C@H]3CC[C@@]21C`, the growth is reported as 4.3% (active).
In the case of `Oc1ccc(CSc2nnc(-c3ccncc3)n2-c2ccccc2)c2cccnc12`, the growth is reported as -7.79% (active).
